Test results: PubChem BioAssay (Tox21)
Inconclusive results are not listed. The source made the active and inactive calls. Unless noted, calls follow the shape of the dose curve; as a rule, active = well fitted curve in the direction sought with a large enough effect in the repeat runs; inconclusive = weak or mixed curves; inactive = no such curve, though single readings can be large; an effect the other way counts as inactive or inconclusive.

Tests used:
[1] = qHTS assay to identify small molecule antagonists of the estrogen related receptor (ERR) signaling pathway from Tox21 library - cell viability counter screen (AID 1224834); also: nearly all actives have a fitted effect of over 30% in size
In short: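 Counter screen run in ERR cells (2,000 cells/well): cells pre-incubated 6 h, then treated with compounds for 17.5 h at 37 C. Fluorescence was read 30 min after CellTiter-Fluor addition.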

[2] = molecular target: Luciferin 4-monooxygenase (Photinus pyralis) (UniProt P08659); assay: qHTS assay to identify small molecule inhibitors of firefly luciferase (AID 1224835); also: nearly all actives have a fitted effect of over 25% in size
Luciferin 4-monooxygenase (Photinus pyralis), sequence (P08659 whole entry, looked up): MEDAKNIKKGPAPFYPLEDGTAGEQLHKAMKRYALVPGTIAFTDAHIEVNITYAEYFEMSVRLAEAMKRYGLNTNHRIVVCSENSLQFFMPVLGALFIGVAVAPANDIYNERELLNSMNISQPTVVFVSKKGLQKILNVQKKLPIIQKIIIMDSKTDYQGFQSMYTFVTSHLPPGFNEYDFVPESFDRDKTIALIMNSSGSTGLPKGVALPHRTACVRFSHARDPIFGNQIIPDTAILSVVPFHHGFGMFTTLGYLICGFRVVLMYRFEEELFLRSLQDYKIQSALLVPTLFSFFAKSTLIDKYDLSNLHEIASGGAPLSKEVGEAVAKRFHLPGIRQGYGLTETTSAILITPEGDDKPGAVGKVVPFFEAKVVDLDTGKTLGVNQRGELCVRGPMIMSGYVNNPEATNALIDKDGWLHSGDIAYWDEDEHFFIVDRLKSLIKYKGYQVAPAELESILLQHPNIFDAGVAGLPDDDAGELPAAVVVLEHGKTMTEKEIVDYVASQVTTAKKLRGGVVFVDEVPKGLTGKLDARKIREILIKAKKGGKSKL
In short: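 Biochemical qHTS: compounds run as interplate titrations against purified firefly enzyme, with D-luciferin and ATP each at its KM concentration. Light output recorded by CCD imaging.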

[3] = qHTS assay to identify small molecule agonists of the constitutive androstane receptor (CAR) signaling pathway - cell viability counter screen (AID 1224836); also: nearly all actives have a fitted effect of over 45% in size
In short: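 Cells were seeded and incubated 4 hrs. Compounds were added across 15 concentrations together with PK11195 at 0.75 uM final. Plates were incubated 23 hrs at 37 C. CellTiter-Fluor was added and fluorescence measured.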

[4] = qHTS assay to identify small molecule antagonists of the constitutive androstane receptor (CAR) signaling pathway - cell viability counter screen (AID 1224837); also: nearly all actives have a fitted effect of over 45% in size
In short: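 CITCO at 50 nM final was added alongside compounds (15 concentrations) to double-stable hCAR/CYP2B6-2.2kb HepG2 cells. Following 23 hr at 37 C, cell viability was quantified by CellTiter-Fluor fluorescence intensity.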

[5] = qHTS assay to identify small molecule antagonists of the estrogen related receptor signaling pathway with the pleiotropic PPARgamma coactivator (PGC) from Tox21 10K library - cell viability counter screen (AID 1224840; active = well fitted cell-killing curve with a large enough effect in the repeat runs, not every such curve was filed as active; also: nearly all actives have a fitted effect of over 40% in size)
In short: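 Readout: fluorescence intensity from CellTiter-Fluor after 30 min at 37 C/5% CO2. Preceded by 17.5 h treatment of PGC/ERR cells with DMSO-dissolved compounds, added 6 h post-seeding.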

[6] = molecular target: Thyrotropin receptor (Homo sapiens) (UniProt P16473); assay: qHTS assay to identify small molecule agonists of the thyroid stimulating hormone receptor (TSHR) signaling pathway (AID 1224843; calls by dose curve; also: nearly all actives have a fitted effect of over 45% in size)
Thyrotropin receptor (Homo sapiens), sequence (P16473 whole entry, looked up): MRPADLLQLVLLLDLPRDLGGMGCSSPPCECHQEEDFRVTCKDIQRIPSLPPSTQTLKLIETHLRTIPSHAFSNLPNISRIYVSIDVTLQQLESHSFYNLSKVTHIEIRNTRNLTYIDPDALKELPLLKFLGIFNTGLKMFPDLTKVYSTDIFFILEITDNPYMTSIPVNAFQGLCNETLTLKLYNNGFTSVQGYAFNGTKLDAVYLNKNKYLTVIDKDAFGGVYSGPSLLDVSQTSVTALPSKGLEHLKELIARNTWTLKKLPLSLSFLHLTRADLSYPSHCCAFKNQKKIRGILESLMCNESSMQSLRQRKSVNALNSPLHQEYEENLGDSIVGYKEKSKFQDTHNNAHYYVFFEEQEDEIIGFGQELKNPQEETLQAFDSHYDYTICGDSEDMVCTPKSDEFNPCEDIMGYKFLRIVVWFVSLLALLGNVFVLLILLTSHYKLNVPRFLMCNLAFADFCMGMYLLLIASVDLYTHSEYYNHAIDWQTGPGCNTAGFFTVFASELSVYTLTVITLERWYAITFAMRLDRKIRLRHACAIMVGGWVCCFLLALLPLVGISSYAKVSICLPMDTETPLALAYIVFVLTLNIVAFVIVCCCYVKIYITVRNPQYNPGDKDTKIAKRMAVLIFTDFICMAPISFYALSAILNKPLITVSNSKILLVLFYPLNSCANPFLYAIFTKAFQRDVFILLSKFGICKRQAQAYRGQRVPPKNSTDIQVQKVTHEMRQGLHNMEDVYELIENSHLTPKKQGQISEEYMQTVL
In short: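 HEK293/TSHR, 800 cells/well; cpd 30 min RT; add cAMP-d2 + anti-cAMP-cryptate, 1 h RT; fluorescence read on plate reader. 15-pt titration, n=3.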

[7] = qHTS assay to identify small molecule agonists of the hypoxia (HIF-1) signaling pathway - cell viability counter screen (AID 1224844; calls by dose curve; also: nearly all actives have a fitted effect of over 50% in size)
In short: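 In this counter screen, HRE-bla ME-180 cell viability after 17 hrs of compound exposure at 37C was read by CellTiter-Glo luminescence, multiplexed with the beta-lactamase reporter measurement.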

[8] = qHTS assay to identify small molecule agonists of H2AX (AID 1224845; active = well fitted activation curve with a large enough effect in the signal ratio in the repeat runs, not every such curve was filed as active; the % refers to the signal ratio)
In short: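 Wild-type CHO-K1 cells, plated overnight, exposed 3hr at 37C to 15 concentrations (0.76% DMSO final). Lysed, then HTRF anti-pH2AX (S139) cryptate and anti-H2AX-d2 antibodies, 24 hr room temperature; 665/620 nm emission read.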

[9] = qHTS assay to identify small molecule agonists of the hypoxia (HIF-1) signaling pathway (AID 1224846; active = well fitted activation curve with a large enough effect in the signal ratio in the repeat runs, not every such curve was filed as active; the % refers to the signal ratio)
In short: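 ME-180 HRE-bla reporter cells; compounds in DMSO, 17 h at 37C; read-out beta-lactamase via CCF4-AM FRET.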

[10] = qHTS assay to identify small molecule agonists of H2AX - cell viability counter screen (AID 1224847; calls by dose curve; also: top concentration of the series differs between compounds; nearly all actives have a fitted effect of over 30% in size)
In short: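 Cytotoxicity counter screen in wild-type CHO-K1 cells: a 3 hr compound treatment at 37C across 15 concentrations, followed by CellTiter-Glo luminescence to gauge viable cells.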

[11] = qHTS RealTime-Glo MT Cell Viability Assay in HEK293 cells - 32 hour (AID 1224868); also: top concentration of the series differs between compounds; nearly all actives have a fitted effect of over 50% in size
In short: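 HEK293 cells seeded with NanoLuc/prosubstrate reagent, rested 5 h at 37 C, then dosed and kept at 37 C up to 40 h. Nonlytic real-time luminescence from viable cells read at 0, 8, 16, 24, 32 and 40 h.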

[12] = A CellTox Green Cytotoxicity Assay to monitor cytotoxicity in HEK293 cells - 0 hour (AID 1224869); also: nearly all actives have a fitted effect of over 50% in size
In short: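 Real-time, in one plate: 600 HEK293 cells/well with dead-cell DNA dye, pinned compound after 5 h, 37 C incubation over 40 h; viable cells give no appreciable fluorescence.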

[13] = qHTS RealTime-Glo MT Cell Viability Assay in HepG2 cells - 40 hour (AID 1224870); also: nearly all actives have a fitted effect of over 50% in size
In short: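 HepG2 cells (600/well) mixed with RealTime-Glo MT reagent, settled 5 h at 37 C/5% CO2 before compound addition. Nonlytic NanoLuc luminescence from viable-cell prosubstrate reduction read repeatedly during 40 h treatment at 37 C.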

[14] = qHTS assay to identify small molecule antagonists of the estrogen related receptor signaling pathway with the pleiotropic PPARgamma coactivator (PGC) from Tox21 10K library (AID 1224841; call rule not given here)
In short: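 One-Glo luminescence, measured after half an hour at room temperature, quantified reporter output of PGC/ERR cells. These had been plated at 2,000 per well, incubated 6 h, dosed with compounds in DMSO, then kept 18 h at 37 C.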

[15] = qHTS assay to identify small molecule agonists of the estrogen related receptor signaling pathway with the pleiotropic PPARgamma coactivator (PGC) from Tox21 10K library (AID 1224842); also: nearly all actives have a fitted effect of over 15% in size
In short: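 PGC/ERR reporter cell line, 2,000 cells per well, incubated 6 h at 37 C before 23 nL compound in DMSO was added. After 18 h at 37 C, One-Glo luminescence read following 30 min at room temperature.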

[16] = qHTS assay to identify small molecule antagonists of the estrogen related receptor (ERR) signaling pathway from Tox21 library (AID 1224848); also: nearly all actives have a fitted effect of over 50% in size
In short: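 Compounds dissolved in DMSO are pin-transferred onto ERR reporter cells (2,000 per well) that have settled for 6 h at 37 C. Plates then incubate 18 h at 37 C before ONE-Glo luciferase reagent and a luminescence read 30 min later.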

[17] = qHTS assay to identify small molecule agonists of the estrogen related receptor (ERR) signaling pathway from Tox21 library (AID 1224849; calls by dose curve; also: nearly all actives have a fitted effect of over 15% in size); details: ERR reporter cell line, ONE-Glo luciferase, 18 h; at 92.4 µM (top of the series) unless noted
In short: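 Luciferase activity in ERR pathway reporter cells served as the agonist readout; exposure lasted 18 h at 37 C, with ONE-Glo detection after 30 min at room temperature.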

[18] = qHTS RealTime-Glo MT Cell Viability Assay in HepG2 cells - 24 hour (AID 1224867); also: nearly all actives have a fitted effect of over 50% in size
In short: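 HepG2 cells (600/well) were dispensed with RealTime-Glo reagents, incubated 5 h at 37 °C, then treated with compounds in DMSO for up to 40 h. Nonlytic NanoLuc luminescence reflecting viable cells was read at each stated time point.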

[19] = molecular target: Nuclear receptor subfamily 1 group I member 3 (Homo sapiens) (UniProt Q14994); assay: qHTS assay to identify small molecule antagonists of the constitutive androstane receptor (CAR) signaling pathway (AID 1224838); also: nearly all actives have a fitted effect of over 40% in size
Nuclear receptor subfamily 1 group I member 3 (Homo sapiens), sequence (Q14994 whole entry, looked up): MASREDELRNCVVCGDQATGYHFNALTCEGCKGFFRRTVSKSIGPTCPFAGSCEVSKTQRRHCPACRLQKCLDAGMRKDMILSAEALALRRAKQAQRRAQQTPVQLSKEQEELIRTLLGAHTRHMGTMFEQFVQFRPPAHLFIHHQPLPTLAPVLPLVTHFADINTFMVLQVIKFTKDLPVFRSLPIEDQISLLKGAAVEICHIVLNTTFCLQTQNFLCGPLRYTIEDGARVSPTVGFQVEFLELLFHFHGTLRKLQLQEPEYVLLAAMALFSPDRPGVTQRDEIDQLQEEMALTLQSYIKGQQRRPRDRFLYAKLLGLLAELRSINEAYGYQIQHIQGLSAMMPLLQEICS
In short: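 Inhibition of CITCO-driven (50 nM final) CYP2B6 reporter expression is measured in HepG2 cells stably carrying hCAR. Fifteen compound concentrations are applied for 24 h at 37 C, followed by luciferase luminescence.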
% is scaled to controls: 0 for no effect and ±100 for the full control effect.

C=CCCCCCCCCO
inactive: Potency [1] | Potency [2] | Potency [3] | Potency [4] | Potency [5] | Potency [6] | Potency [7] | Potency [8] | outcome [9] | Potency [10] | Potency [11] | Potency [12] | Potency [13]

O=C1C=CC(=O)O1
inactive: Potency [1] | Potency [2] | Potency [3] | Potency [4] | Potency [5] | Potency [14] | Potency [15] | Potency [6] | Potency [7] | Potency [8] | outcome [9] | Potency [10] | Potency [16] | activity change, positive = activation [17] 7.02% | Potency [18] | Potency [11] | Potency [12]

CC(=O)OC1C2(C)CCC(C2)C1(C)C (stereo not given)
inactive: Potency [1] | Potency [2] | Potency [3] | Potency [4] | Potency [5] | Potency [14] | Potency [15] | Potency [6] | Potency [7] | Potency [8] | outcome [9] | Potency [10] | Potency [16] | activity change, positive = activation [17] -1.44% | Potency [18] | Potency [11] | Potency [12]

Cc1nnc(SCC2=C(C(=O)O)N3C(=O)[C@@H](NC(=O)Cn4cnnn4)[C@H]3SC2)s1
inactive: Potency [1] | Potency [2] | Potency [3] | Potency [4] | Potency [5] | Potency [6] | Potency [7] | Potency [8] | Potency [10] | Potency [11] | Potency [12] | Potency [13]

CCC1(C)NC(=O)NC1=O (stereo not given)
inactive: Potency [1] | Potency [2] | Potency [3] | Potency [4] | Potency [5] | Potency [6] | Potency [7] | Potency [8] | outcome [9] | Potency [10] | Potency [11] | Potency [12]

CC(=O)N[C@@H](CC(C)C)C(=O)O
inactive: Potency [1] | Potency [2] | Potency [3] | Potency [4] | Potency [19] | Potency [5] | Potency [14] | Potency [15] | Potency [7] | Potency [8] | outcome [9] | Potency [10] | Potency [16] | activity change, positive = activation [17] -0.851% [at 42.5 µM] | Potency [18] | Potency [11] | Potency [12] | Potency [13]

O=CCCc1ccccc1
inactive: Potency [1] | Potency [2] | Potency [3] | Potency [4] | Potency [5] | Potency [7] | Potency [8] | outcome [9] | Potency [10] | activity change, positive = activation [17] 7.2% | Potency [18] | Potency [11] | Potency [12] | Potency [13]

CCCCC(=O)O[C@]1(C(=O)CO)[C@H](C)C[C@H]2[C@@H]3CCC4=CC(=O)C=C[C@]4(C)[C@@]3(F)[C@@H](O)C[C@@]21C
inactive: Potency [1] | Potency [2] | Potency [3] | Potency [4] | Potency [5] | Potency [14] | Potency [15] | Potency [7] | Potency [8] | outcome [9] | Potency [10] | Potency [16] | activity change, positive = activation [17] -4.32% [at 42.5 µM] | Potency [18] | Potency [11] | Potency [12] | Potency [13]
